Measurements as given in PubChem BioAssay AID504329 (Southern Research Specialized Biocontainment Screening …, 2011).
About 1,000 (0.29%) of roughly 340,000 compounds were called active. Cut-off read from the data, not from the text of the source: inconclusive = inhibition above about 27% without an active follow-up result; inactive = below that. A selection follows. Measured potencies and affinities stand elsewhere.

Test: H1N1 influenza NS1A inhibitors, functional cell based assay (AID 504329)
Settings: percent inhibition, at 12.5 µM, hits give high values

Row | Compound | inhibition
1 | CCCC(OC(=O)CC1Sc2ccccc2NC1=O)C(=O)NCc1ccco1 (centres undefined) | 4.36% (inactive)
2 | N#Cc1cc(-c2ccccc2)oc1NC(=O)c1ccccc1 | 0.56% (inactive)
3 | COc1ccc(N2CCN(C(=O)c3ccc(S(=O)(=O)NCc4ccco4)cc3)CC2)cc1 | 6.25% (inactive)
4 | Cc1ccc(N=Nc2[nH]c3ccccc3c2O)cc1 | -4.85% (inactive)
5 | COc1cccc(N=Nc2ccc3cccnc3c2O)c1 | 6.02% (inactive)
6 | Cc1ccc(C(=O)NNC(=O)c2ccc3ccccc3c2O)cc1 | -5% (inactive)
7 | COc1ccc(N=Nc2ccc3ccccc3c2)c(O)c1 | 25.1% (inactive)
8 | CCOn1c(=O)c(-c2ccc(F)cc2)[n+]([O-])c2ccccc21 | -9.53% (inactive)
9 | O=C(COc1ccc(Cl)cc1)NCc1nnc(SCC(=O)Nc2ccc(F)cc2F)o1 | 12.3% (inactive)
10 | O=C1N2CCSC2=NC1(Nc1nccs1)C(F)(F)F (centres undefined) | -5.52% (inactive)
11 | COC(=O)c1ccccc1S(=O)(=O)N(CCCN1CCOCC1)Cc1cccs1 | 18.3% (inactive)
12 | COc1cccc(C2C(C#N)=C(N)N(N(C)C)C3=C2C(=O)CCC3)c1 (centres undefined) | -18.6% (inactive)
13 | Cc1ccc(NCc2nc3ccccc3n2C)cc1 | 3.76% (inactive)
14 | Cn1c(CNc2ccccc2)nc2ccccc21 | -15.8% (inactive)
15 | Cc1ccccc1/C=N/NC(=O)Cn1cnc([N+](=O)[O-])n1 | 0.54% (inactive)
16 | Cc1cc([N+](=O)[O-])nn1CC(=O)N/N=C/c1ccccc1O | 13.7% (inactive)
17 | COc1ccccc1/C=N/NC(=O)Cn1cnc([N+](=O)[O-])n1 | 2.27% (inactive)
18 | O=C(Cn1cnc([N+](=O)[O-])n1)N/N=C/c1cccc(Cl)c1 | -19.4% (inactive)
19 | O=C(CCCn1cnc([N+](=O)[O-])n1)Nc1cc(Cl)ccc1O | -2.62% (inactive)
20 | O=C(Cn1cnc([N+](=O)[O-])n1)N/N=C/c1ccc2ccccc2c1 | -2.51% (inactive)
21 | O=C(Cn1cnc([N+](=O)[O-])n1)N/N=C/c1cccc2ccccc12 | 5.61% (inactive)
22 | Cc1cc([N+](=O)[O-])nn1Cc1ccc(C(=O)N/N=C/c2ccc(O)cc2O)cc1 | 2.59% (inactive)
23 | CCN(CC)S(=O)(=O)c1ccc(Cl)c(NC(=O)COc2ccc3c(C)cc(=O)oc3c2)c1 | 15.6% (inactive)
24 | CC(=O)c1cccc(NC(=O)CSc2ccc(-c3sc(C)nc3C)nn2)c1 | -5.12% (inactive)
25 | Cc1ccccc1NC(=O)/C(C#N)=C/c1ccc[nH]1 | -10.5% (inactive)

Row | Compound | inhibition
26 | COC(=O)c1ccc(N2CCN(C)CC2)c(NC(=O)COc2ccccc2)c1 | 4.25% (inactive)
27 | COc1ccc(-c2noc(Cn3cc(S(=O)(=O)N4CCCC4)ccc3=O)n2)cc1 | -10.2% (inactive)
28 | Cc1ccc(/C=N/n2c(-c3ccc(Cl)cc3)n[nH]c2=S)o1 | 2.1% (inactive)
29 | Cc1cc(OCC(=O)N2CCC(C(=O)O)CC2)c2c3c(c(=O)oc2c1)CCC3 | -2.02% (inactive)
30 | O=C(c1c(F)cccc1F)N1CCN(c2cccc(C(F)(F)F)c2)CC1 | -9.64% (inactive)
31 | Nc1nc(-c2ccccc2)c(N=Nc2cccnc2)s1 | 18% (inactive)
32 | Nc1nc(-c2ccccc2)c(-c2ccccc2)s1 | 4.73% (inactive)
33 | Nc1nc(-c2ccccc2)c(N=Nc2ccc(Cl)cc2)s1 | 11.4% (inactive)
34 | Nc1ccc(N=Nc2ccccc2Cl)c(N)n1 | 26.8% (inactive)
35 | C=C(C)COc1ccc(-c2[nH]ncc2-c2ccc(OC)cc2)c(O)c1 | 9.07% (inactive)
36 | CC(=O)c1sc(NC(=O)C2CCCN2S(=O)(=O)c2ccccc2F)nc1C (centres undefined) | -3.2% (inactive)
37 | COc1cc(C)ccc1OCCCOc1c(Cl)cccc1Cl | -6.86% (inactive)
38 | CC(C)c1ccc(/C=C2\CC/C(=C\C=N\N(C)C)C2=O)cc1 | 2.58% (inactive)
39 | CN(C)/N=C/C=C1\CC/C(=C\c2ccc(Br)cc2)C1=O | 5.12% (inactive)
40 | O=C(Nc1sc2c(c1C(=O)N1CCOCC1)CCCCC2)c1cccnc1 | 1.63% (inactive)
41 | Cc1nccn1CC(=O)N/N=C/c1cccc(O)c1 | -4.69% (inactive)
42 | Cc1nccn1CC(=O)N/N=C/c1cccs1 | -26.6% (inactive)
43 | COc1cccc(/C=N/NC(=O)Cn2ccnc2C)c1 | -3.78% (inactive)
44 | Cc1nccn1CC(=O)N/N=C/c1c[nH]c2ccccc12 | -1.01% (inactive)
45 | COc1ccc(/C=N/N=C2/NC(=O)C(c3ccccc3)(c3ccccc3)S2)cc1 | 9.74% (inactive)
46 | Cc1cccc(OCc2nnc(SCC(=O)Nc3cccc(C(=O)N4CCOCC4)c3)n2C)c1 | -2.72% (inactive)
47 | CN(CC(=O)Nc1ccccc1Br)C(=O)COc1cccc2c1OC(C)(C)C2 | -2.61% (inactive)
48 | Cc1cc(OCC(=O)N(C)C2CCCCC2)ccc1Cl | 1.86% (inactive)
49 | COc1ccc(C2CC(c3cccs3)=NN2C(=O)CSc2nc(=O)n3ccccc3n2)cc1 (centres undefined) | -0.56% (inactive)
50 | CN(C)c1ccc(NC(=O)CN2C(=O)CN=C(c3ccccc3)c3ccccc32)cc1 | -10.1% (inactive)

Row | Compound | inhibition
51 | Cc1ccc(NC(=O)CN2C(=O)CN=C(c3ccccc3)c3cc(Cl)ccc32)cc1 | 24.3% (inactive)
52 | CCCN(CCC)c1nc(-c2ccccn2)nc2ccccc12 | 10.6% (inactive)
53 | CN1CCN(c2nc(-c3ccccn3)nc3ccccc23)CC1 | 10.9% (inactive)
54 | c1ccc(N2CCN(c3nc(-c4ccccn4)nc4ccccc34)CC2)cc1 | 18.4% (inactive)
55 | CCC(C)Nc1nc(-c2cccc(OC)c2O)nc2ccccc12 (centres undefined) | 4.38% (inactive)
56 | Oc1ccccc1-c1nc(NCc2ccco2)c2ccccc2n1 | -19.2% (inactive)
57 | C/C(=N\Nc1nc(-c2ccccn2)nc2ccccc12)c1ccc(F)cc1 | 0.16% (inactive)
58 | c1ccc(CNc2nc(-c3ccccn3)nc3ccccc23)cc1 | 24.8% (inactive)
59 | c1ccc(CCNc2nc(-c3ccccn3)nc3ccccc23)cc1 | 21% (inactive)
60 | Cc1noc(C)c1C(=O)OCC(=O)Nc1ccc(N2CCOCC2)cc1 | 5.46% (inactive)
61 | O=C(Nc1ccc(OC(F)F)cc1)c1cc(S(=O)(=O)N2CCOCC2)ccc1N1CCCC1 | -1.31% (inactive)
62 | Cc1[nH]c2ccccc2c1C(=O)CNc1nccs1 | -1.86% (inactive)
63 | Cc1cccc(-c2nc(C#N)c(N3CCCCC3)o2)c1 | 3.65% (inactive)
64 | COc1ccc(C2(OC)Oc3cc(OC)ccc3C(=O)C2(O)OC)cc1 (centres undefined) | -14.3% (inactive)
65 | COC(=O)c1ccccc1NC(=O)C1CCN(S(C)(=O)=O)CC1 | -15.6% (inactive)
66 | CCCCCN(C(=O)CCC(=O)OCC(=O)c1cccc(OC)c1)c1c(N)n(CCCC)c(=O)[nH]c1=O | -2.41% (inactive)
67 | O=C1c2cccc(NCCNCCO)c2C(=O)c2cccc(NCCNCCO)c21 | 28% (inactive)
68 | O=C(O)c1ccccc1NCCO | -4.36% (inactive)
69 | O=C(O)CCNc1ccc(NCCC(=O)O)c2c1C(=O)c1ccccc1C2=O | 22.7% (inactive)
70 | OCCNCCO | -1.33% (inactive)
71 | Cc1ccc(C2/C(=C(\O)c3c(C)nc4ccccn34)C(=O)C(=O)N2CCN(C)C)o1 (centres undefined) | -13.9% (inactive)
72 | COc1ccc(NC(=O)COC(=O)CCCOc2ccc(Cl)cc2Cl)cc1Cl | -5.19% (inactive)
73 | Cc1[nH]nc2c1C(c1cnn(C)c1)C(C#N)=C(N)O2 (centres undefined) | -1.46% (inactive)
74 | Cc1ccc(NS(=O)(=O)c2cc([N+](=O)[O-])ccc2NNC(=S)Nc2cc(C)ccc2C)c(C)c1 | 21.2% (inactive)
75 | COc1ccc(NC(=S)NNc2ccc([N+](=O)[O-])cc2S(=O)(=O)Nc2ccc(C)cc2C)cc1 | 17.3% (inactive)

Row | Compound | inhibition
76 | Cc1cc(C)nc(NC(=NCc2ccc3c(c2)OCO3)NC(=O)Nc2ccccc2)n1 | 12.4% (inactive)
77 | O=S(=O)(NC1CCC(NS(=O)(=O)c2c(F)cccc2F)CC1)c1ccc2c(c1)OCCO2 (centres undefined) | 6.49% (inactive)
78 | Nc1nc(N)c(N=Nc2ccc(C(=O)O)cc2)c(N)n1 | 17.8% (inactive)
79 | O=C(O)c1ccc(N/N=C/c2ccnc3ccccc23)cc1 | 12.7% (inactive)
80 | CC(=NCCN1CCOCC1)c1c(O)n(-c2ccccc2C)c(=O)[nH]c1=O | 5.2% (inactive)
81 | COc1ccc(Nc2ccc(S(=O)(=O)N3CCCCC3)cc2[N+](=O)[O-])cc1 | 21% (inactive)
82 | COc1ccc(Nc2ccc(S(=O)(=O)N3CCCCC3)cc2[N+](=O)[O-])cc1Cl | 21% (inactive)
83 | COc1cc(Nc2ccc(S(=O)(=O)N3CCN(C)CC3)cc2[N+](=O)[O-])cc(OC)c1 | 18.2% (inactive)
84 | COc1ccccc1Nc1ccc(S(=O)(=O)N2CCCCC2)cc1[N+](=O)[O-] | 22.4% (inactive)
85 | CSCCC(NS(=O)(=O)c1cccc(C(F)(F)F)c1)C(=O)N(C)Cc1ccc2c(c1)OCCO2 (centres undefined) | -15.2% (inactive)
86 | C/C(=N\Nc1ccccc1)c1c(O)n(-c2ccccc2)c(=O)[nH]c1=O | -15.4% (inactive)
87 | N#C/C(=C/c1ccccc1[N+](=O)[O-])c1nc(C2CC2)cs1 | 16.5% (inactive)
88 | N#C/C(=C\c1ccc([N+](=O)[O-])cc1)c1nc(C2CC2)cs1 | -3.47% (inactive)
89 | CN(CC(=O)NC(=O)NC1CCCCC1)c1ccccc1 | -19.7% (inactive)
90 | CCCc1nnc(SCC(=O)Nc2cc(C)on2)n1CCOC | -2.31% (inactive)
91 | O=C(O)c1cc(S(=O)(=O)N2CCCCC2)sc1Cl | 0.17% (inactive)
92 | Cc1[nH]n(-c2ccccc2)c(=O)c1N=Nc1c(Cl)cccc1Cl | -0.23% (inactive)
93 | Cc1[nH]n(-c2ccccc2)c(=O)c1N=Nc1ccc(Cl)cc1 | 1.98% (inactive)
94 | Cc1[nH]n(-c2ccccc2)c(=O)c1N=Nc1ccc2c(c1)OCO2 | 1.81% (inactive)
95 | Cc1ccc(N=Nc2c(C)[nH]n(-c3ccccc3)c2=O)cc1Br | 2.46% (inactive)
96 | Nc1[nH]n(-c2ccccc2)c(=O)c1N=Nc1ccc2c(c1)OCO2 | -20.9% (inactive)
97 | Cc1[nH]n(-c2ccccc2)c(=O)c1N=Nc1ccccc1O | 27.8% (inactive)
98 | Nc1[nH]n(-c2ccccc2)c(=O)c1N=Nc1ccccc1 | 20.9% (inactive)
99 | Cc1[nH]n(-c2ccccc2)c(=O)c1N=Nc1ccccc1 | -4.27% (inactive)
